Compound activity (PubChem)
HGIII-sPLA2 inh: human group III sPLA2 inhibitors, primary screen, biochemical, QFRET, BODIPY PC-A2 liposome substrate; Group 3 secretory phospholipase A2 (Homo sapiens), Q9NZ20; QFRET BODIPY PC-A2 liposome hydrolysis, fluorescence; inhibition, % at 12.2 µM; actives 0.56% (n = 370,000); AID 743126, 2013;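 active = inhibition above mean plus 3 SD of compounds lying within the high and low control bounds, cut at about 19% in these data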;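 note: 0% = median of test compound wells and 100% = no enzyme DMSO wells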
Target sequence (Q9NZ20 whole entry, looked up): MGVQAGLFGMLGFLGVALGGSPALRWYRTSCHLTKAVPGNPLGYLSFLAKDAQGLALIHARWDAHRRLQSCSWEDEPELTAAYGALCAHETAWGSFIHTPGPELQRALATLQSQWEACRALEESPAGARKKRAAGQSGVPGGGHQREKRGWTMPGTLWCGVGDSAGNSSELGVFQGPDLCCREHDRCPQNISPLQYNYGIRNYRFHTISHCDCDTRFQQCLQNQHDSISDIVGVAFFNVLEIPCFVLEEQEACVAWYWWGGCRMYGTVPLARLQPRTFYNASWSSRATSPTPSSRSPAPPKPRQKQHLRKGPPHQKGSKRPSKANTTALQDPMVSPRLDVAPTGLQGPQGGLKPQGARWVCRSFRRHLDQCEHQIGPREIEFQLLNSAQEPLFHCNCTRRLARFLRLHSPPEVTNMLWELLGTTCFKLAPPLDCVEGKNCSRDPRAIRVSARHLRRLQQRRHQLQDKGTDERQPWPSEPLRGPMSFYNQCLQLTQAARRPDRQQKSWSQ
SKN-1 inh: suppressors of acrylamide-induced Pgst-4::GFP reporter in worms, primary screen, SKN-1 inhibitor project, whole organism, uHTS, GFP/RFP fluorescence ratio, strain VP596. C. elegans VP596 Pgst-4::GFP/RFP ratio, 24 h. inhibition, % at 21.8 µM. actives 0.49% (n = 360,000);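 active = interference check ratio from 0.5 to 1.5 plus GFP to RFP signal ratio inhibition reaching or exceeding a fixed threshold, cut at about 30% in these data, passing the limit was not always enough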
SUMO Mot1 rescue: yeast Mot1-301 growth rescue at high temperature, primary screen, SUMOylation pathway inhibitor project, S. cerevisiae, ATP luminescence, 38.5C; growth rescue, % at 18.8 µM; actives 1% (n = 320,000); S. cerevisiae Mot1-301 growth rescue; percent above DMSO median, 100 means doubled;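 active = every valid replicate shows activation above 250% relative to neutral control wells; inactive = the rest, any valid replicate at or below 250%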;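 note: OY570 slx delta 5 strain wells were the positive control but not used for scaling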
Efflux pump mplx: inhibitors of Candida efflux pumps in yeast, primary screen, S. cerevisiae, Nile Red, multiplex | S. cerevisiae Candida pump triplex | inhibition, % at 10 µM | actives 0.44% (n = 330,000) | AID 485275, 2010;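 active = plate passing quality check with inhibition over a set limit, or well fluorescence over plate mean plus 4 SD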;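 note: Nile Red retained in pooled yeast measured as flow cytometry median fluorescence; 0% = buffer negative control and 100% = Enniatin B positive control; higher means more Nile Red kept so more efflux inhibition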
Yeast Mot1 SUMO: growth restoration of Mot1-301 yeast on galactose, dose response, SUMO pathway inhibitor project, whole organism, S. cerevisiae, ATP luminescence, cherry-picked samples | growth activity, percent, % at 42 µM | 2,300 tested, under 10 active | S. cerevisiae Mot1-301 galactose growth, 24 h; -100 = growth of slx-deleted rescue strain | AID 493004, 2010 | shares compounds with SUMO Mot1 rescue;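 active = Signal drops as the depositor expects, and the fitted half-maximal dose is no more than ten times the top valid tested dose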;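 note: more negative values mean stronger growth rescue toward the control strain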
Active calls of the source: *; . = no result shown; + = active, no number. A selection: hits, their analogues and other compounds. The true share with any hit is near 2.2%.

SMILES	HGIII-sPLA2 inh	SKN-1 inh	SUMO Mot1 rescue	Efflux pump mplx	Yeast Mot1 SUMO
Cc1cc(-c2ccccc2)n(-c2ccc(C(=O)NC(C)C)cc2)n1	2.8	-4.4	644.8*	-0.1	0.1
CCN(C(=O)Cn1c(=O)oc2ccccc21)c1cccc(C)c1	0.5	6.1	627.5*	0.2	0.1
COC(=O)c1cccc(NC(=O)c2ccc[n+]([O-])c2)c1	-1.1	-5.6	561.0*	-0.1	0.5
O=C(CCc1ccccc1)NNC(=S)Nc1ccc(F)cc1	12.7	2.1	376.9*	0.1	-0.6
C/C(=N\OC(=O)C1CC1)C1CC1c1ccc(F)cc1 (centres undefined)	-1.9	-7.8	-8.0	0.6	.
COc1cc(/C=N/NC(=O)c2ccccc2NS(=O)(=O)c2cccs2)ccc1O	-1.3	-4.0	.	.	.
CCOC(=O)CN1NC2(CCC(C(C)(C)C)CC2)NC1=S (centres undefined)	1.3	-31.8	500.0*	0.1	-0.4
CC(C)(C)n1cnc2cc(NC(=O)c3ccc(Cl)cc3)ccc21	-14.5	7.7	562.1*	0.1	-0.6
COc1ccc(CNC(=O)Cn2ccc3cc(S(=O)(=O)N4CCCC4)ccc32)cc1OC	10.9	5.5	-3.8	-0.2	.
COc1ccc(OC)c(NC(=O)CSc2nnc(NC(=O)c3ccco3)s2)c1	-4.1	15.2	-2.7	-0.2	.
COC(=O)C1=C(C)N(Cc2ccccc2C(F)(F)F)C(=NCc2ccccc2)NC1c1cccc(C(F)(F)F)c1 (centres undefined)	-3.7	.	.	.	.
CCc1ccc(-n2c(Cc3ccccc3)n[nH]c2=S)cc1	11.4	-2.2	888.8*	0.3	1.7
Cc1ccc(C(=O)OCC(=O)N(C)c2c(N)n(Cc3ccccc3)c(=O)[nH]c2=O)s1	0.3	1.3	21.5	0.0	.
Cc1cccc(NC(=S)NNC(=O)c2csc3c2CCCC3)c1	17.0	13.0	3.7	0.1	.
O=C(NC1CCCC1)C(c1cccs1)N(C(=O)c1ccno1)c1ccccc1 (centres undefined)	3.1	2.5	815.0*	0.0	0.2
COc1ccc(CCNC(=O)Nc2ccc3c(c2)c(=O)n(C)n3CC=C(C)C)cc1OC	-8.8	-4.8	.	.	.
Nc1nc(-c2ccccc2)c(-c2ccccc2)s1	-3.8	9.8	.	-0.1	.
CC(=O)Nc1ccccc1C(=O)C(=O)Nc1ccc(C(=O)NCC2CCCO2)cc1 (centres undefined)	3.1	-6.6	916.8*	-0.1	-0.3
COC(=O)C12CCC3(SCCS3)C(C(=O)OC)(CCC13SCCS3)C2	1.8	3.9	522.7*	-0.7	-0.4
O=C(Nc1ccc2c(c1)oc1ccccc12)C1CC1	-7.4	9.6	+	0.0	-0.4
COc1ccc(S(=O)(=O)N2CCOCC2)cc1NC(=O)/C=C/c1ccccc1	-6.9	11.7	.	.	.
O=S(=O)(Cc1cc(-c2ccccc2)no1)c1ccccc1	-11.6	13.3	642.6*	0.0	-0.1
COc1ccc(C(=O)COc2ccc3ccc(=O)oc3c2)cc1	-2.5	7.4	426.0*	0.1	-0.2
Cc1ccc(-c2nnc(-c3cccnc3)o2)cc1	-1.9	0.9	-8.3	0.2	.
COC(=O)CC#C[C@@H](C)[C@H](NS(=O)(=O)c1ccc(C)cc1)C(C)(C)C	-3.6	.	.	.	.
SMILES	HGIII-sPLA2 inh	SKN-1 inh	SUMO Mot1 rescue	Efflux pump mplx	Yeast Mot1 SUMO
CC1=C(C(=O)N2CCOCC2)CC(CC(=O)NCC2CCCCC2)C(=O)N1Cc1ccccc1 (centres undefined)	5.8	5.4	.	.	.
Cc1cc(S(=O)(=O)N2CCCCC2CCNC(=O)C(=O)NCC2CCCO2)ccc1F (centres undefined)	5.5	-3.7	390.5*	0.1	-0.2
COc1ccc(NC(=O)Nc2ccc(OC)cc2)cc1	1.1	3.4	391.5*	-0.1	0.1
CC(C)C[C@@H]1COc2cccc(N3CCCC3)c2S(=O)(=O)N1C	-5.2	.	.	.	.
CC(C)=CC(=O)N1CCCC(N2CCN(c3ccc(F)cc3)CC2)C1 (centres undefined)	2.9	25.5	+	0.1	-0.7
CCCCCCCCN1C(=O)[C@@H](CC(=O)NCCCOCCCC)C[C@@]2(C(=O)OC)C1=C[C@H](C(C)(C)C)O[C@@H]2C	-1.8	.	.	.	.
Cc1cc(C)cc(OCC(=O)NC2CCCc3ccccc32)c1 (centres undefined)	-2.2	2.1	461.5*	0.8	0.3
O=C(O)C(CCc1ccccc1)N1C(=O)c2ccccc2C1=O (centres undefined)	0.8	-1.5	.	.	.
CC(=O)c1ccc(NC(=S)NCCCN2CCOCC2)cc1	-0.9	1.9	-1.6	-0.1	.
Cc1nn(C)c(C)c1/C=N/NC(=O)C(C)(C)Oc1ccc(Cl)cc1	.	11.9	591.3*	0.1	0.5
CCOC(=O)c1sc(NC(=O)CSc2n[nH]c(-c3ccc(Cl)cc3Cl)n2)c(C#N)c1C	-9.1	-3.0	459.2*	0.1	0.1
CCc1ccc(-c2nc(SCC(=O)N3CCOCC3)n[nH]2)cc1	-0.4	-3.7	526.5*	0.2	1.0
O=C(O)CCC(=O)Nc1cccc(C(=O)Nc2ccc(Br)cc2)c1	0.3	1.9	795.9*	0.5	0.2
Cc1cc(C)c(O)c(C(=O)CC2CC(=O)NC(=O)C2)c1	2.0	.	.	.	.
Cc1cc(CN2CCN(c3ncc(Cc4ccccc4)cn3)CC2)cc(C)c1O	1.8	.	.	.	.
COC(=O)C1(Cc2cc(-c3ccccc3)no2)CCN(C(=O)OC(C)(C)C)CC1	-9.6	0.4	+	-0.1	-0.2
CCOC(=O)CNC(=O)c1c(C)nn(C)c1Cl	7.6	-19.8	668.8*	0.2	1.2
Cc1noc(/C=C/N(C)C)c1S(=O)(=O)N1CCN(c2ccc(F)cc2)CC1	11.8	-9.8	32.8	-0.3	.
C=CCn1c2ccccc2c2nnc(SCC(N)=O)nc21	4.5	0.0	3.3	0.5	.
CN(C)C(/C=C/Nc1cccc(Br)c1)=C(C#N)C#N	8.3	-5.9	432.9*	0.0	0.7
N#CCC(=O)N/N=C/c1ccc(OS(=O)(=O)c2ccccc2)cc1	-23.0	-2.1	845.8*	0.0	-1.0
Nc1[nH]c(C(=O)c2ccccc2)c(-c2ccc3ccccc3c2)c1C(=O)NC1CC1	0.5	.	.	.	.
Cc1ccc(-n2nnnc2SCC#N)cc1	-7.1	-3.9	715.5*	0.1	0.5
C/C(=N\NC(=O)c1sccc1-n1cccc1)c1cccs1	-2.8	-4.6	.	-0.2	.
COc1cc(/C=N/NC(=O)c2cccc(C)c2)ccc1OCC(=O)Nc1ccccc1	-11.2	6.7	-3.3	0.1	.
CN(C)c1ccc(NS(=O)(=O)c2cccc(Cl)c2)cc1	6.7	5.5	732.8*	1.6	0.2
COc1ccc(C(=O)NCC2CCN(C(=O)C(=O)c3cccs3)CC2)c(OC)c1	4.2	.	.	.	.
